# Reference: publication PMC8384837, “Expanding the binding specificity for RNA recognition by a PUF domain”
# Changes are numbered by the printed parent chain.
# Assays:
# Experiment in all cases: yeast three-hybrid, YBZ-1, SC-Leu-His + 0.5 mM 3-AT, 4 days
# Conditions in all cases: tags: N-Gal4 AD-HA kept; label: inside an RPR1-promoter hybrid RNA with tandem MS2 sites; ssRNA
# [1] = target: PUM1 PUF domain R1-KRF (Homo sapiens, UniProt Q14671 828-1176, S863K;Q867F)
# Outline: (§1)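 Repeat regions from input (SC-Leu) and selection (SC-Leu-His + 0.5 mM 3-AT) plates were PCR-amplified and Illumina-sequenced after four days of growth. The cells were strain YBZ-1 with a LexA–MS2 coat fusion and a HIS3 reporter, co-expressing Pumilio-1 PUF domain libraries and matching RNA elements from a centromeric plasmid. The interaction score is the log change in variant frequency from input to selection, taken in log2 with a pseudocount of 1 for absent variants.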
# [2] = target: PUM1 PUF domain R1-QTR (Homo sapiens, UniProt Q14671 828-1176, S863Q;R864T;Q867R)
# Outline: as §1
# [3] = target: PUM1 PUF domain R8-RFR (Homo sapiens, UniProt Q14671 828-1176, N1122R;Y1123F;Q1126R)
# Outline: as §1
# [4] = target: PUM1 PUF domain R3-CRM (Homo sapiens, UniProt Q14671 828-1176, Q939M)
# Outline: as §1
# [5] = target: PUM1 PUF domain R4-GPH (Homo sapiens, UniProt Q14671 828-1176, N971G;H972P;Q975H)
# Outline: as §1
# [6] = target: T1, PUM1 PUF domain R6-NYV (Homo sapiens, UniProt Q14671 828-1176, Q1047V)
# T1 sequence: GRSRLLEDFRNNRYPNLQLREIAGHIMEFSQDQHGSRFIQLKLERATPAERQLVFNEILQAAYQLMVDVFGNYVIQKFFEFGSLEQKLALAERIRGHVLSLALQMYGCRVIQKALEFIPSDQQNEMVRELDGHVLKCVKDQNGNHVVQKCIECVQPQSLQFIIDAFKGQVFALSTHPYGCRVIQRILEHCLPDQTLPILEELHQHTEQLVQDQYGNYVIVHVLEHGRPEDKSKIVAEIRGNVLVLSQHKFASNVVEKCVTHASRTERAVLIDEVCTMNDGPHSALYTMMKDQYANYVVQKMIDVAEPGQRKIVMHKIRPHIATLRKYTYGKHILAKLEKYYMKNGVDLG
# Outline: as §1
# [7] = target: T2, PUM1 PUF domain R6-QRS (Homo sapiens, UniProt Q14671 828-1176, N1043Q;Y1044R;Q1047S)
# T2 sequence: T1 sequence with N216Q, Y217R, V220S
# Outline: as §1
# [8] = target: PUM1 PUF domain R3-IFT (Homo sapiens, UniProt Q14671 828-1176, C935I;R936F;Q939T)
# Outline: as §1
# [9] = target: PUM1 PUF domain R5-KYS (Homo sapiens, UniProt Q14671 828-1176, C1007K;R1008Y;Q1011S)
# Outline: as §1
# [10] = target: PUM1 PUF domain R8-EWK (Homo sapiens, UniProt Q14671 828-1176, N1122E;Y1123W;Q1126K)
# Outline: as §1
# [11] = target: PUM1 PUF domain R3-YRE (Homo sapiens, UniProt Q14671 828-1176, C935Y;Q939E)
# Outline: as §1
# [12] = target: PUM1 PUF domain R3-RCS (Homo sapiens, UniProt Q14671 828-1176, C935R;R936C;Q939S)
# Outline: as §1
# [13] = target: PUM1 PUF domain R7-RRL (Homo sapiens, UniProt Q14671 828-1176, S1079R;N1080R;E1083L)
# Outline: as §1
# [14] = target: PUM1 PUF domain R7-TIV (Homo sapiens, UniProt Q14671 828-1176, S1079T;N1080I;E1083V)
# Outline: as §1
# [15] = target: PUM1 PUF domain R1-RWD (Homo sapiens, UniProt Q14671 828-1176, S863R;R864W;Q867D)
# Outline: as §1
# [16] = target: PUM1 PUF domain R3-KPV (Homo sapiens, UniProt Q14671 828-1176, C935K;R936P;Q939V)
# Outline: as §1
# [17] = target: PUM1 PUF domain R5-RHN (Homo sapiens, UniProt Q14671 828-1176, C1007R;R1008H;Q1011N)
# Outline: as §1
sequence,measurement,setting,value
GGCUAGAACUAGUGGAUCCCCCGGCGCCCGGCGGCUCGAGCCCGGGUAAGUGUAAAUCGUCUGCAUGCCGCCGGGCGCCAUGCCUGCAGGUCGACUCUAGAAAACAUG,binding signal,[1],3.25 log2 enrichment (interaction score)
same,binding signal,[2],2.41 log2 enrichment (interaction score)
GGCUAGAACUAGUGGAUCCCCCGGCGCCCGGCGGCUCGAGCCCGGGUAAGUGUAAAUAGUCUGCAUGCCGCCGGGCGCCAUGCCUGCAGGUCGACUCUAGAAAACAUG,binding signal,[3],6.72 log2 enrichment (interaction score)
same,binding signal,[4],3.01 log2 enrichment (interaction score)
same,binding signal,[5],4.16 log2 enrichment (interaction score)
same,binding signal,[6],4.01 log2 enrichment (interaction score)
same,binding signal,[7],4.63 log2 enrichment (interaction score)
same,binding signal,[8],4.66 log2 enrichment (interaction score)
same,binding signal,[9],2.35 log2 enrichment (interaction score)
same,binding signal,[10],3.5 log2 enrichment (interaction score)
GGCUAGAACUAGUGGAUCCCCCGGCGCCCGGCGGCUCGAGCCCGGGUAAGCGUAAAUAGUCUGCAUGCCGCCGGGCGCCAUGCCUGCAGGUCGACUCUAGAAAACAUG,binding signal,[3],6.81 log2 enrichment (interaction score)
GGCUAGAACUAGUGGAUCCCCCGGCGCCCGGCGGCUCGAGCCCGGGUAAGUGUAAGUAGUCUGCAUGCCGCCGGGCGCCAUGCCUGCAGGUCGACUCUAGAAAACAUG,binding signal,[4],1.46 log2 enrichment (interaction score)
same,binding signal,[11],3.13 log2 enrichment (interaction score)
same,binding signal,[12],4.81 log2 enrichment (interaction score)
GGCUAGAACUAGUGGAUCCCCCGGCGCCCGGCGGCUCGAGCCCGGGUAAGUGUAUAUAGUCUGCAUGCCGCCGGGCGCCAUGCCUGCAGGUCGACUCUAGAAAACAUG,binding signal,[5],1.26 log2 enrichment (interaction score)
GGCUAGAACUAGUGGAUCCCCCGGCGCCCGGCGGCUCGAGCCCGGGUAAGUUUAAAUAGUCUGCAUGCCGCCGGGCGCCAUGCCUGCAGGUCGACUCUAGAAAACAUG,binding signal,[13],6.01 log2 enrichment (interaction score)
same,binding signal,[14],2.5 log2 enrichment (interaction score)
GGCUAGAACUAGUGGAUCCCCCGGCGCCCGGCGGCUCGAGCCCGGGUAAGUCUAAAUAGUCUGCAUGCCGCCGGGCGCCAUGCCUGCAGGUCGACUCUAGAAAACAUG,binding signal,[13],5.23 log2 enrichment (interaction score)
GGCUAGAACUAGUGGAUCCCCCGGCGCCCGGCGGCUCGAGCCCGGGUAAGUGUAAAUGGUCUGCAUGCCGCCGGGCGCCAUGCCUGCAGGUCGACUCUAGAAAACAUG,binding signal,[15],2.32 log2 enrichment (interaction score)
GGCUAGAACUAGUGGAUCCCCCGGCGCCCGGCGGCUCGAGCCCGGGUAAGUGUAAUUAGUCUGCAUGCCGCCGGGCGCCAUGCCUGCAGGUCGACUCUAGAAAACAUG,binding signal,[16],3.62 log2 enrichment (interaction score)
GGCUAGAACUAGUGGAUCCCCCGGCGCCCGGCGGCUCGAGCCCGGGUAAGUGUGAAUAGUCUGCAUGCCGCCGGGCGCCAUGCCUGCAGGUCGACUCUAGAAAACAUG,binding signal,[17],4.79 log2 enrichment (interaction score)
GGCUAGAACUAGUGGAUCCCCCGGCGCCCGGCGGCUCGAGCCCGGGUAAGUGUCAAUAGUCUGCAUGCCGCCGGGCGCCAUGCCUGCAGGUCGACUCUAGAAAACAUG,binding signal,[9],3.71 log2 enrichment (interaction score)
